# Measurements reported in PubChem BioAssay (NCI).
# Compounds without any hit were thinned out: in the full panel of roughly 83,000, 20% have a hit.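 Activity criterion: percent growth below 10, measured after cells in 96-well plates were exposed to a single compound concentration for 48 hours.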 A number with no mark means an inactive call. Activity calls are given as the source filed them.
# Assays:
# Assay in all cases: NCI-60 one-dose screen, 48 h (100 = growth as untreated, 0 = no growth, -100 = all killed)
# Conditions in all cases: 10 µM unless noted
# DU-145 prostate = system: DU-145 prostate
# K-562 leukemia = system: K-562 leukemia
# MALME-3M melanoma = system: MALME-3M melanoma
# MDA-MB-231 breast = system: MDA-MB-231 breast
# RXF 393 renal = system: RXF 393 renal
# SF-268 CNS = system: SF-268 CNS
# SF-295 CNS = system: SF-295 CNS
# SF-539 CNS = system: SF-539 CNS
# UACC-257 melanoma = system: UACC-257 melanoma
# M14 melanoma = system: M14 melanoma
# HCT-15 colon = system: HCT-15 colon
# HT29 colon = system: HT29 colon
# SNB-75 CNS = system: SNB-75 CNS
# SNB-19 CNS = system: SNB-19 CNS
# U251 CNS = system: U251 CNS
# PC-3 prostate = system: PC-3 prostate
# SK-MEL-5 melanoma = system: SK-MEL-5 melanoma
# UACC-62 melanoma = system: UACC-62 melanoma
# LOX IMVI melanoma = system: LOX IMVI melanoma
# SK-MEL-28 melanoma = system: SK-MEL-28 melanoma
Structure (SMILES),growth (DU-145 prostate) [%],growth (K-562 leukemia),growth (MALME-3M melanoma),growth (MDA-MB-231 breast),growth (RXF 393 renal),growth (SF-268 CNS) [%],growth (SF-295 CNS) [%],growth (SF-539 CNS),growth (UACC-257 melanoma) [%],growth (M14 melanoma) [%],growth (HCT-15 colon) [%],growth (HT29 colon),growth (SNB-75 CNS),growth (SNB-19 CNS) [%],growth (U251 CNS) [%],growth (PC-3 prostate),growth (SK-MEL-5 melanoma),growth (UACC-62 melanoma) [%],growth (LOX IMVI melanoma),growth (SK-MEL-28 melanoma) [%]
O=C1/C(=C/c2ccc(OCc3ccccc3)cc2)Oc2cc(OCCN3CCCCC3)ccc21,91.9,9.17% (active),67.8%,80.9%,60.8%,77.4,92.9,69.5%,90,60.8,14,33.2%,83%,94.3,69.8,74.9%,61.6%,61,52.3%,78.4
COc1cc(-c2nc(SCCC(C)C)nc(Nc3ccc(S(N)(=O)=O)cc3)c2C#N)cc(OC)c1OC,43.1,7.52% (active),19.1%,25.1%,10.1%,42.4,21.8,38.6%,46,20.6,14,2.83% (active),47.6%,54.3,31.5,9.42% (active),37.4%,45.7,5.65% (active),59.1
COc1ccc(C2=C(c3cn(C)c4ccccc34)C(=O)OC2)cc1OC,48.7,18%,35.4%,49.8%,-7.01% (active),52.1,23,-12.2% (active),79.7,50,23.7,6.9% (active),-29.3% (active),38.3,35.1,21.3%,16.4%,26.8,49.6%,69.9
CC1Cc2c(Cl)ncnc2N(C)c2ccccc21 (stereo not given),65.6,37.6%,0.822% (active),-33.8% (active),13.6%,24.4,19.9,33%,11.5,14.7,12.6,-24.1% (active),82.8%,28.4,19.6,16.3%,-75.1% (active),13.5,-43.6% (active),20.9
CC1=CC[C@@H]2C(C)(C)C(=O)CC[C@@]2(C)[C@@H]1COc1ccc2ccc(=O)oc2c1,88.3,60.1%,78%,89.4%,68.6%,86.4,69,87.5%,91.4,89,78.6,78.5%,76.6%,81,87.5,58.4%,26.1%,41.9,87.9%,87.7
CCOc1ccc(S(=O)(=O)Nc2ccc3c(c2)N(S(=O)(=O)CC)CCC3)cc1,89.6,71.6%,100%,88.7%,86.2%,74.1,59.2,61.6%,85.4,107,89.9,72.7%,64.8%,80.4,61.8,73.1%,74.9%,64.8,83.4%,103
NC(=O)CC1C=CCC1 (stereo not given),102,96%,97.8%,102%,111%,102,98.3,93.3%,90.4,102,99.5,96.3%,84.3%,104,85.5,98.7%,99.5%,101,103%,109
CC1(C(=O)O)CCC(N)(C(=O)O)C1(C)C (stereo not given),118,107%,113%,108%,126%,112,97.3,108%,121,110,106,103%,90%,105,105,88.8%,107%,107,109%,109
